Legend:
Assay in all cases: log2 ratio of Biotin-Ahx-Ub-VS probe labelling (fragment/DMSO); higher = less target engagement (more negative = stronger competition), active = hit call of the paper (q ≤ 0.05, log2 ratio ≤ -1)
Conditions in all cases: compound concentration: 200 uM; treatment time: 3 h
[1] = molecular target: T1, USP19 (UniProt O94966)
T1 sequence (whole entry): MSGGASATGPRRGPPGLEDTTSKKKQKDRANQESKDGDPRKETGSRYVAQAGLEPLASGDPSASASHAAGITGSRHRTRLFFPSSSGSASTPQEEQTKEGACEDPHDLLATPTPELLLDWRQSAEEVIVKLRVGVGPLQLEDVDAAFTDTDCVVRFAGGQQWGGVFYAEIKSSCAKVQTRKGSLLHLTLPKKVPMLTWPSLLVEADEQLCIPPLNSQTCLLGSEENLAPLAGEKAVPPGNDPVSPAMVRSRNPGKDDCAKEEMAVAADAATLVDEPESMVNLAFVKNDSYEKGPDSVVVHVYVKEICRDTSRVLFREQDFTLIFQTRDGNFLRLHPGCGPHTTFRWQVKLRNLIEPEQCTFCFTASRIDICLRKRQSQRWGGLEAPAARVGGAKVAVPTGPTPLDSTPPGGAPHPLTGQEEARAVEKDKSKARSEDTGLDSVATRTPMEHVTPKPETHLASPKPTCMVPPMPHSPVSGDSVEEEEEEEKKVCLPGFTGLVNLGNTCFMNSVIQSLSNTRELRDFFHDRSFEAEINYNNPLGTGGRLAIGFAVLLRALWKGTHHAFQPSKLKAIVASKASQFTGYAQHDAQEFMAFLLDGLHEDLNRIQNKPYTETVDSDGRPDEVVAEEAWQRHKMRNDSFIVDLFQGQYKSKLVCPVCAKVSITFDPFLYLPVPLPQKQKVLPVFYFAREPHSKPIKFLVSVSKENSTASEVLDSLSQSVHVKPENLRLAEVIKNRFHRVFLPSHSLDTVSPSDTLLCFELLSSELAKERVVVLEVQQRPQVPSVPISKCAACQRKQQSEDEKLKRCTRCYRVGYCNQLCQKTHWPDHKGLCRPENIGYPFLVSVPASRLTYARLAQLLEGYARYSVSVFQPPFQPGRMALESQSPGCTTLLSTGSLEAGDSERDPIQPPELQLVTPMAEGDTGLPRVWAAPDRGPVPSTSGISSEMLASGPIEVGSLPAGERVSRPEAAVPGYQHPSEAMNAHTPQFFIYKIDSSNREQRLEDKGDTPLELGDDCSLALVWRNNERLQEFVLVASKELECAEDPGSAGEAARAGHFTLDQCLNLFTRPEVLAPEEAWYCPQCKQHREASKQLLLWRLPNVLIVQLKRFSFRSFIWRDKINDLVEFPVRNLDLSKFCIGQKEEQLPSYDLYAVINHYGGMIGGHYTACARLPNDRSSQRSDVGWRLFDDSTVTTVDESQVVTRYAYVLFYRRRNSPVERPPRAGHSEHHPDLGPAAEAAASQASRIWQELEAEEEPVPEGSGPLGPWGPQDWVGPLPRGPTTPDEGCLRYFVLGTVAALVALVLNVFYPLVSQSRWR
Method in brief: (§1)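 HEK293T lysate, 495 µg per sample in Tris/CHAPS/IGEPAL buffer with protease inhibitors, was treated in triplicate with fragment at 200 µM or vehicle for 3 h and then with Biotin-Ahx-Ub-VS at 0.5 µM final for 1 h. Labelled DUBs were NeutrAvidin-enriched, digested with LysC and trypsin, and run by diaPASEF LC-MS/MS. Spectronaut label-free quantities were global-median-normalised, and values are average log2 fragment/vehicle ratios by unpaired t-test on proteins with ≥2 unique peptides.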

[2] = molecular target: USP24 (UniProt Q9UPU5)
Method in brief: as §1

[3] = molecular target: T2, USP25 (UniProt Q9UHP3)
T2 sequence (whole entry): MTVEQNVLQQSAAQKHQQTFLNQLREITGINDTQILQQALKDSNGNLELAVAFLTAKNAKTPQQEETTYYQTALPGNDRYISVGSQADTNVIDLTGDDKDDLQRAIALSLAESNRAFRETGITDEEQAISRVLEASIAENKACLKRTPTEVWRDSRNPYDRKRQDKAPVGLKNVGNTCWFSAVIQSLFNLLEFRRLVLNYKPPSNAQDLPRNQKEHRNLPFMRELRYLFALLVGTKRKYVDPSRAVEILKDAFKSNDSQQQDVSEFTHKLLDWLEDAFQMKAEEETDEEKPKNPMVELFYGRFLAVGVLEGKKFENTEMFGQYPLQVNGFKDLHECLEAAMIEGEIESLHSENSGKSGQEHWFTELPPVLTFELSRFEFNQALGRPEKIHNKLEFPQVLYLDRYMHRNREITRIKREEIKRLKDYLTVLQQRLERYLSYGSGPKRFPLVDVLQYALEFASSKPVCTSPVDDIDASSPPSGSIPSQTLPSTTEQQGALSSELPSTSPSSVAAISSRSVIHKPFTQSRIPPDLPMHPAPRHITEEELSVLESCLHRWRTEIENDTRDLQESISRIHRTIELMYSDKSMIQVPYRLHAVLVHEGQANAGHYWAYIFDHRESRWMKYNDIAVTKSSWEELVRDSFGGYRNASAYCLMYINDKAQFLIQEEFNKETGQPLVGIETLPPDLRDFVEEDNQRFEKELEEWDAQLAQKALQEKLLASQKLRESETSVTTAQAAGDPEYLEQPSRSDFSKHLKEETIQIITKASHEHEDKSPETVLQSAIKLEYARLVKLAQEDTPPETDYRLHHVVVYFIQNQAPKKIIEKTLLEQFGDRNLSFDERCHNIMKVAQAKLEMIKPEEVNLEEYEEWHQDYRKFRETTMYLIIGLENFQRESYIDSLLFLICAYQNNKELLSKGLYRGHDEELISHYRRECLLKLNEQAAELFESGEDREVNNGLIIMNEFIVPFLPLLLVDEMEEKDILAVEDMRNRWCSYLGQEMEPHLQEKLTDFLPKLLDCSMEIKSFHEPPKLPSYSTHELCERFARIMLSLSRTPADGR
Method in brief: as §1

[4] = molecular target: T3, USP28 (UniProt Q96RU2)
T3 sequence (whole entry): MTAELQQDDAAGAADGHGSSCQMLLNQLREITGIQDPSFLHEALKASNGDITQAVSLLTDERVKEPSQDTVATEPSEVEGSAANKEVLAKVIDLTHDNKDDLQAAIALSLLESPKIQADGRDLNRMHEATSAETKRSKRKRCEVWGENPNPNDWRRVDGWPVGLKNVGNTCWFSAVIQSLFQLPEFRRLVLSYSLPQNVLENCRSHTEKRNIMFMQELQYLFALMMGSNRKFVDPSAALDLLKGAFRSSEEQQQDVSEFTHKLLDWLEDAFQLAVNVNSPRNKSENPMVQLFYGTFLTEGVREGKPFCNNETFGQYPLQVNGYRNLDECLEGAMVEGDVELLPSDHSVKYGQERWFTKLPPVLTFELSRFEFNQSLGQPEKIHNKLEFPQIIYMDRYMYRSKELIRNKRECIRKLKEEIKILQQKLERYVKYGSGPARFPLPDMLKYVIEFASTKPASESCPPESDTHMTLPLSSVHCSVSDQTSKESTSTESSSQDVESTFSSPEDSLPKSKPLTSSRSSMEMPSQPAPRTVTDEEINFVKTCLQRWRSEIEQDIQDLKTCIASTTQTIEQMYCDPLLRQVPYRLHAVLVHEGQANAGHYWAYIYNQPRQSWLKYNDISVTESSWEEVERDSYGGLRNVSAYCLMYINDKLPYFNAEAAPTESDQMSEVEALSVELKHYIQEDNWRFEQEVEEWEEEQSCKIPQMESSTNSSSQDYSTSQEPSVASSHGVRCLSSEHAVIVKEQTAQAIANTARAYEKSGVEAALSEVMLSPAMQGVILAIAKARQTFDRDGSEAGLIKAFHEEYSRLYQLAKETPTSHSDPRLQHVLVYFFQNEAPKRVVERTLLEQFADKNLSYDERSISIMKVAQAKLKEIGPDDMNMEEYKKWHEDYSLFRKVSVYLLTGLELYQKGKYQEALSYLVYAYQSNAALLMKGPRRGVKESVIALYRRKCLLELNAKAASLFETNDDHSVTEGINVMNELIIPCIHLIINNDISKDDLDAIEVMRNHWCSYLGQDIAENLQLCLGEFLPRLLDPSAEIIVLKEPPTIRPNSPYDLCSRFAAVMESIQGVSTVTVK
Method in brief: as §1

Measured: log2 ratio of Biotin-Ahx-Ub-VS probe labelling

USP24, sequence (Q9UPU5 whole entry): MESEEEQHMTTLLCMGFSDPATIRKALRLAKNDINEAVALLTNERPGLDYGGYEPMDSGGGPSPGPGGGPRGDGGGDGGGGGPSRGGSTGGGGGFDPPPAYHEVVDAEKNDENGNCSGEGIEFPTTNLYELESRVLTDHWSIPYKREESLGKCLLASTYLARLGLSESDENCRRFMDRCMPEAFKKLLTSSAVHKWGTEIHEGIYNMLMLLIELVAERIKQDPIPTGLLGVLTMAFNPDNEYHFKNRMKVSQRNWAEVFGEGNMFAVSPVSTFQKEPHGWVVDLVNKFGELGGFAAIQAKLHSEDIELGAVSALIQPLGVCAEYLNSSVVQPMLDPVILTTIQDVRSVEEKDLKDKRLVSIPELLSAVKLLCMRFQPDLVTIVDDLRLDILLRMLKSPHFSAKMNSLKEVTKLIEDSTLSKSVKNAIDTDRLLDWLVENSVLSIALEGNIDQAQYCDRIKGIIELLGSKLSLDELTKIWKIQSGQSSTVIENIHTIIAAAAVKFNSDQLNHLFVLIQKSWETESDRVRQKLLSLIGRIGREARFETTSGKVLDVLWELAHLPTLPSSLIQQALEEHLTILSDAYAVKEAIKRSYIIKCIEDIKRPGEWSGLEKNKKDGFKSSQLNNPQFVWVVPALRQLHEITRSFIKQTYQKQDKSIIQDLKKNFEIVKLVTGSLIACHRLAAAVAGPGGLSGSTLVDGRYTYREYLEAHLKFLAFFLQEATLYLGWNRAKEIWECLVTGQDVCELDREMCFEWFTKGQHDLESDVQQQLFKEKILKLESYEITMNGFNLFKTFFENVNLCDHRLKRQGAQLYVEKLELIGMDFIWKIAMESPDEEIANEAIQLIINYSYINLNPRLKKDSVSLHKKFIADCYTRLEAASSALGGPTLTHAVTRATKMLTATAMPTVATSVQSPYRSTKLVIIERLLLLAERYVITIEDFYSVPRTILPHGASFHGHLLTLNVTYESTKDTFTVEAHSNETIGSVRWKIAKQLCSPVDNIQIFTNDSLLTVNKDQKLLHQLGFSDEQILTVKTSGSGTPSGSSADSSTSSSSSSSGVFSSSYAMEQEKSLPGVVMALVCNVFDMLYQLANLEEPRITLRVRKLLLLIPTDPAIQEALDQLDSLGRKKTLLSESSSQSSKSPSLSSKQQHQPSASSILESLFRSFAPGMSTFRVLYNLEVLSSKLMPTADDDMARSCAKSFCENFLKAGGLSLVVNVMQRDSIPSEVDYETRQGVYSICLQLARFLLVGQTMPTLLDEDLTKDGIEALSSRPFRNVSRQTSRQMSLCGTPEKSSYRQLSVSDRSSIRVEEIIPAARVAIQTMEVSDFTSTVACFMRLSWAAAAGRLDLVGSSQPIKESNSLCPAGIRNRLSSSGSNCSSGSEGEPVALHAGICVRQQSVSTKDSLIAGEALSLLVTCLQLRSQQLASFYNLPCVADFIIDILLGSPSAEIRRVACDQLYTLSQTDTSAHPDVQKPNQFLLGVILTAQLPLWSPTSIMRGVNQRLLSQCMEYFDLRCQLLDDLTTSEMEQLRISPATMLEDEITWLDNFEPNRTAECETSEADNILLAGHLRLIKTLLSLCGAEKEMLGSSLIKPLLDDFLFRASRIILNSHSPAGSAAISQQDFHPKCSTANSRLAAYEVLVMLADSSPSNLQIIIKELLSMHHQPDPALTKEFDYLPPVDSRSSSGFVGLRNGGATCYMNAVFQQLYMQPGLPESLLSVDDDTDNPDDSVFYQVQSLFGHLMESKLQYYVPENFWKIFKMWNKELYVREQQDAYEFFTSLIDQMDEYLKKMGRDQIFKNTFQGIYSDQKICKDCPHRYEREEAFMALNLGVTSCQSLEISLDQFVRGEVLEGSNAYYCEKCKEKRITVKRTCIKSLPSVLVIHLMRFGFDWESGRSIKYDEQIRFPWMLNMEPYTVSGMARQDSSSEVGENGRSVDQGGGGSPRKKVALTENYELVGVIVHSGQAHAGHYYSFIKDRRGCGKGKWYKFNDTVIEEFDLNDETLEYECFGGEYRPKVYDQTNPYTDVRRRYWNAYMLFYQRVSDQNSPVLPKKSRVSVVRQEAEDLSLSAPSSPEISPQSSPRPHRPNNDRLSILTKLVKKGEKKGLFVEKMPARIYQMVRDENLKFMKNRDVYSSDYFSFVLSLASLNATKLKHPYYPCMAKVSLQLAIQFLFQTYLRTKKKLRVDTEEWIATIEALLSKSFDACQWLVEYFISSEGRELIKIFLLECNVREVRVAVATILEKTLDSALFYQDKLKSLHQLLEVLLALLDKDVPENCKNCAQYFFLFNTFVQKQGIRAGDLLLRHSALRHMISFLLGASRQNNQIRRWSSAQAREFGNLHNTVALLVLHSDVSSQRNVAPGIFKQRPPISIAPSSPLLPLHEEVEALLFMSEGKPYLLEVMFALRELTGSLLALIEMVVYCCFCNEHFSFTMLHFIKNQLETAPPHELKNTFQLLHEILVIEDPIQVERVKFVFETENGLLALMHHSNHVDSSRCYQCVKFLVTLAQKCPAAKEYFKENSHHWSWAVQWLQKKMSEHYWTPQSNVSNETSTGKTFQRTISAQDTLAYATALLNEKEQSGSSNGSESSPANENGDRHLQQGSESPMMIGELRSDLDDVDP

O=C(CCl)NCc1ccc(N2CCOCC2)nc1
inactive: [1] -0.163 | [2] -0.312 | [3] -0.432 | [4] -0.485

From the supplement of paper PMC11732987, “Enantioselective OTUD7B fragment discovery through chemoproteomics screening and high-throughput optimisation” (Communications Chemistry, 2025)
